Sampled rows, rich in hits. Any-hit rate of the full collection: about 8.1%.
KB-V1 cytotox: KB-V1 MDR subline cytotoxicity. KB-V1 MDR cells viability, CellTiter-Glo, 72 h. Potency, µM (doses to about 46.1 µM), actives largely listed as cytotoxic. hit rate 3.4% among 400,000; further: nearly all actives have a fitted effect of over 60% in size
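In this primary screen, KB-V1 cells overexpressing P-gp are incubated with library compounds (lowest to highest concentration) for 72 h at 37 degrees C before a luminescent ATP viability read.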
MCF10A rereplic: inducers of DNA re-replication in MCF 10A breast cells; MCF 10A DNA re-replication, Hoechst nuclear intensity, 48 h; Potency, µM (top dose mostly 46.1 µM), actives largely listed as activators; hit rate 2.9% among 350,000; further: nearly all actives have a fitted effect of over 50% in size
ELG1 repair inh: ELG1-dependent DNA repair inhibition | AID 504467 | hit rate 2.3% among 330,000 | HEK293T ELG1-luciferase reporter, luminescence, 16 h; DNA damage induced by 5-fluorouridine | Potency, µM (titrated, usually from 46.1 µM), hits mostly inhibitors; further: nearly all actives have a fitted effect of over 55% in size
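In this reporter screen, reduction of luminescence relative to DMSO vehicle indicated activity. Compounds and 5-fluorouridine were added together to 2,000 cells per well, incubated for 16 hr at 37 °C, then developed with ONE-Glo.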
SW480 rerep: induces DNA re-replication in SW480 colon adenocarcinoma cells. SW480 DNA re-replication, Hoechst DNA content imaging, 48 h. Potency, µM (titrated, usually from 46.1 µM), usual class: activators. hit rate 1.8% among 340,000; further: nearly all actives have a fitted effect of over 55% in size
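Hoechst fluorescence of nuclei (405 nm excitation, 500-530 nm emission) measured by plate-scanning imager after 48 hr compound exposure at 37 C; re-replication scored as increased number of nuclei with elevated intensity.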
KB-3-1 cytotox: KB-3-1 parental cell cytotoxicity; AID 1347075; hit rate 1.4% among 400,000; KB-3-1 viability, CellTiter-Glo ATP luminescence, 72 h; Potency, µM (series often up to 46.1 µM), usual class: cytotoxic; further: nearly all actives have a fitted effect of over 60% in size
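Parental KB-3-1 adenocarcinoma cells in phenol-red-free DMEM with 10% FBS were pin-treated with compounds at several concentrations, incubated 72 h at 37 °C, and viability read by CellTiter-Glo luminescence; concentration-effect curves were fitted after normalization.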
Hits are given with their value; – = inactive; ? = inconclusive; · = no result given; ! = not confirmed by another sample; [ ] = another dose, or the depositor's remark. The call rests on the fitted dose curve; in most records, active means well fitted curve in the direction sought with a large enough effect; inconclusive means small, poorly fitted or top-dose-only effect, or another doubt; inactive means no such curve, though single readings can be large; an effect the other way counts as inactive or inconclusive.

SMILES	KB-V1 cytotox	MCF10A rereplic	ELG1 repair inh	SW480 rerep	KB-3-1 cytotox
COc1ccc(N2CCN(C(=O)c3cccc(N4C(=O)C5C6C=CC(C6)C5C4=O)c3)CC2)cc1 (configuration not stated)	–	–	–	–	–
COC(=O)c1ccc(OCC(O)CNC2CCCC2)cc1 (configuration not stated)	–	–	–	–	–
COc1cccc(N(C(=O)c2snc(C(N)=O)c2N)C(C(=O)NCC2CCCO2)c2cccs2)c1 (configuration not stated)	?	–	–	–	–
Cc1c(CCC(=O)NCCCn2ccnc2)c(=O)oc2c(C)c3occ(C(C)(C)C)c3cc12	–	?	–	20.6µM	–
CN(C(=O)c1ccc2c(c1)SC1=NS(=O)(=O)CCN12)C(c1ccccc1)c1ccccc1	–	–	26µM	·	–
Cc1ccc(OCCn2c(NC(=O)c3ccco3)nc3ccccc32)cc1	?	?	–	–	?
c1ccc2c(N3CCOCC3)c3c(nc2c1)CCC3	–	–	–	–	–
CCOc1cc(/C=C2/SC(=Nc3ccccc3)N(Cc3cccnc3)C2=O)ccc1OCC#N	–	?	18µM	–[9.22 µM]	?
CC(C)(C)OC(=O)NCCCCCNC(=O)c1ncn2c1c(=O)[nH]c1ccccc12	–	·	·	·	?
COc1ccc(NC(=O)C(CC(C)C)NC(=O)c2ccccc2C)cn1 (configuration not stated)	–	–	–	–	–
COCCCN1C(=O)C(CC(=O)NC(c2ccccc2)c2ccccc2)CC(C(=O)N(C)C)=C1C (configuration not stated)	–	·	·	·	–
Oc1ccc(Br)cc1/C=N/N1CCCCC1	–	–	?	–	–
COc1ccc(NC(=S)N2CCN(S(C)(=O)=O)CC2)cc1	–	–	–	?	–
CC(C)COc1ccc(C(=O)OCCN2CCCCC2)cc1	–	?	–	–	–
COC(=O)c1ccccc1NC(=O)CN1CCC(n2nnc3cc(C(F)(F)F)ccc32)CC1	4.1µM	?	?	–	?
C=CCSC(=C(C#N)C#N)c1cc2c([nH]1)CCCC2	?	?	?	?	18µM
O=C(COc1cccc2cccnc12)NNC(=S)Nc1ccccc1	·	·	–	·	·
COc1ccc(NS(=O)(=O)c2cc(N/C(=N\S(=O)(=O)c3ccccc3)c3ccc(F)cc3)ccc2Cl)cc1	21µM	13µM	?	?	21µM
Cc1cccc(Nc2cc(=O)n(C)c(=O)n2C)c1	–	·	·	·	–
C=CCN1C(=O)C(O)(CC(=O)c2ccco2)c2cc(Br)ccc21 (configuration not stated)	?	?	–	13µM	–
OC(CNCC(c1ccc(Cl)cc1Cl)c1c[nH]c2ccccc12)c1ccccc1 (configuration not stated)	23µM	?	?	–	–
COc1ccc(C2=NOC(C(=O)NCc3ccco3)C2)cc1 (configuration not stated)	7.3µM	6.5µM	?	18µM	13µM
CCC1Sc2ccccc2N(CC(=O)NC2CCCCC2)C1=O (configuration not stated)	–	–	–	–	–
O=C(Nc1nc2ccc(C(=O)N3CCCCC3)cc2s1)C1CCCCC1	3.66µM	4.11µM	?	6.51µM	5.8µM
O=C(Nc1ccc(F)cc1F)C1CCN(C(=O)c2cnn(-c3ccccc3)c2-n2cccc2)CC1	–	·	·	·	–
SMILES	KB-V1 cytotox	MCF10A rereplic	ELG1 repair inh	SW480 rerep	KB-3-1 cytotox
COc1ccc(C(=O)/C=C/c2ccc(C)cc2)c(OC(=O)c2ccc([N+](=O)[O-])cc2)c1	–	?	?	–[9.22 µM]	?
O=C(Cn1cc(S(=O)(=O)N2CCN(c3ccccc3F)CC2)c2ccccc2c1=O)NCCCN1CCCCCC1	–	?	–	20.6µM	–
C#CCNC(=O)C1=C[C@@H](c2cn(C(C)=O)c3ccccc23)C[C@@H](OCc2ccc(CO)cc2)O1	?	–	?	?	–
O=C(NCCCCCCNC(=O)C1CCCC1)C1CCCC1	–	–	–	–	–
O=C(Nc1ccc2nc(-c3ccccc3)[nH]c2c1)c1cccs1	–	–	?	–	–
Cc1noc(NS(=O)(=O)c2ccc(N/C=C/C(=O)c3ccc(F)cc3)cc2)c1C	?	–	?	–	–
Cc1ccc(S(=O)(=O)N/N=C\c2cc3c(cc2Br)OCO3)cc1	–	4.61µM	–	?	–
CCOC(=O)C1=C(N)Oc2cc(O)ccc2C1c1cccc([N+](=O)[O-])c1 (configuration not stated)	?	8.2µM	–	?	?
CCOc1ccc(OCC)c(NS(=O)(=O)c2cn(C)cn2)c1	–	–	–	–	–
Cc1ccc(C)c(N2CCN(C(=S)Nc3ccc4nc(N5CCOCC5)cc(C)c4c3)CC2)c1	?	16µM	–	?	–
COc1ccc(CN2CCN(C(=O)c3ccc(S(=O)(=O)N4CCCCCC4)cc3)CC2)cc1F	?	–	6.5µM	–	23µM

Source: PubChem BioAssay (National Center for Advancing Translational Sciences (NCATS))
